40 molecules from PubChem BioAssay can be followed below.

Activity calls are given as the source filed them. Rule as the data show it, unless noted: active = inhibition above about 31%; inactive = the rest.

The first assay is described as follows: 384-well plate pilot, post-Golgi transport modulator project, inhibition of yeast transport mutant growth (AID 636). The following applies: absorbance 615 nm, about 18 h, hits give high values.
One may read the inhibition as the drop in the measured response relative to a control, in per cent. Turning to `O=C(CSc1nnc(-c2cccnc2)o1)Nc1ccccn1`, the inhibition was 0.68% (inactive).

As to `CCC1Oc2ccccc2N(CC(=O)Nc2ccc(OC)cc2OC)C1=O` (stereo not given), the inhibition is -2.24% (inactive).

As for `Cc1cccn2c(=O)c3cc(C(=O)N4CCCc5ccccc54)n(C)c3nc12`, the inhibition was -1.89% (inactive).

As for `CCN(CC)CCCn1c(=S)[nH]c2cc(Cl)ccc2c1=O`, the inhibition was -6.27% (inactive).

Consider `CCCCC(=O)NCCNc1nc2c(c(=O)n(C)c(=O)n2C)n1Cc1ccccc1`, for which the inhibition is -5.68% (inactive).

As for `O=C(C1CCCCC1)N1CCC(c2nc3c(nnn3Cc3c(F)cccc3Cl)c(=O)[nH]2)CC1`, the inhibition was -3.77% (inactive).

For the molecule `CCOc1ccc(OCC)c(NC(=O)CN2CCN(C(=O)c3ccco3)CC2)c1`, the inhibition is 4.81% (inactive).

For `CN(C)CCCNC(=O)c1ccc(CN(c2ccccc2)S(C)(=O)=O)cc1`, the inhibition is 0.91% (inactive).

As to `Cc1oc(-c2ccc(Cl)cc2)nc1CS(=O)CC(=O)NCCCN(C)C1CCCCC1` (stereo not given), the inhibition was -2.99% (inactive).

As for `N#CC1=C(N)OC(c2ccccc2)=C(C#N)C1c1ccc2c(c1)OCO2` (stereo not given), the inhibition is -0.13% (inactive).

Regarding `O=C1C(C=NCCCn2ccnc2)=C(O)c2ccccc21`, the inhibition was -5.14% (inactive).

On to `Cc1c(Cl)cccc1N1C(=O)c2ccccc2C1=O`, for which the inhibition was -4.86% (inactive).

Consider `CN1C(=O)NC(NC(=O)C2CCCCC2)(C(F)(F)F)C1=O` (stereo not given), for which the inhibition was -0.92% (inactive).

Regarding `CCOC(=O)C1=C(C)Nc2ncnn2C1c1ccccc1F` (stereo not given), the inhibition is -0.92% (inactive).

As to `CCC(Oc1ccc2ccccc2c1)C(=O)O` (stereo not given), the inhibition is -3.33% (inactive).

Consider `C=Cn1c(C(=O)O)cc(CC)c1-c1ccccc1`, for which the inhibition was -4.4% (inactive).

Turning to `CC(=O)N1CCc2cc(S(=O)(=O)NC(C(=O)NCc3ccccc3)C(C)C)ccc21` (stereo not given), the inhibition was -2.5% (inactive).

As to `COc1ccccc1CN1CCCC(C(=O)N(C)Cc2ccccc2)C1` (stereo not given), the inhibition is -0.77% (inactive).

Consider `CCOC(=O)c1c(N)sn(-c2ccccc2)c1=S`, for which the inhibition is -0.9% (inactive).

On to `Cc1cc(C)c2c(n1)nn1c(N3CCOCC3)cc(C)nc21`, for which the inhibition was -4.86% (inactive).

`CC(C)c1cc(C(=O)NCc2ccco2)no1`: the inhibition is 0.13% (inactive).

In the case of `NC(=O)COC(=O)CNC(=O)c1ccc(Cl)cc1`, the inhibition was -2.4% (inactive).

`Cc1cccc(-c2c3c(=O)n(C)c(=O)n(C)c3cn2-c2ccc(O)cc2)c1`: the inhibition was -3.11% (inactive).

As to `Cn1c(SC/C=C/c2ccccc2)nnc1-c1cnccn1`, the inhibition was 2.27% (inactive).

As to `COc1ccc2nc(N3CCC(C)CC3)c(C#N)cc2c1`, the inhibition was -5.33% (inactive).

With `CC1(C)CC(=O)C(C#N)=C(NCCCO)C1`, the inhibition was -1.2% (inactive).

Turning to `CCCc1[nH]nc2c1C(c1cccc(OC(=O)c3ccco3)c1)C(C#N)=C(N)O2` (stereo not given), the inhibition was -3.16% (inactive).

On to `CC(=O)N(c1ccc(N(C(C)=O)S(=O)(=O)c2cccs2)cc1)S(=O)(=O)c1cccs1`, for which the inhibition was -1.18% (inactive).

As for `O=C(NCCC1=CCCCC1)N[C@@H](Cc1ccccc1)C(=O)O`, the inhibition is 0.13% (inactive).

Turning to `COc1ccccc1C(=O)n1nc(-c2ccccc2)nc1N`, the inhibition was -3.29% (inactive).

For `O=C(O)COc1ccc2occ(C(=O)c3ccccc3)c2c1`, the inhibition is -3.55% (inactive).

Take `O=C(NCC1CCCO1)C1CCCN(S(=O)(=O)c2cccc3nsnc23)C1` (stereo not given): the inhibition is -2.27% (inactive).

For the molecule `CN1CCN(C(c2cccc(C(F)(F)F)c2)c2nnnn2C(C)(C)C)CC1` (stereo not given), the inhibition is -4.8% (inactive).

Turning to `Nc1nnnn1/N=C/c1ccccc1OCc1ccccc1`, the inhibition was -4.13% (inactive).

Consider `Cc1ccc(C(=O)C2COC(=O)C2)cc1` (stereo not given), for which the inhibition was -1.97% (inactive).

Turning to `O=C(CSc1nnc(-c2c[nH]c3ccccc23)o1)N(Cc1ccccc1)c1ccc(F)cc1`, the inhibition is 2.53% (inactive).

For the molecule `CC(C)OC(=O)CSc1nnc(-c2ccc(C(C)(C)C)cc2)n1N`, the inhibition was -2.6% (inactive).

Consider `COc1cc(Br)cc(/C=N/c2ncn[nH]2)c1O`, for which the inhibition was -4.81% (inactive).

`CSc1ccccc1N=CC1=C(O)CC(C)(C)CC1=O`: the inhibition was -4.94% (inactive).

As to `CC1(C)CC(CCNC(=O)c2ccco2)CC(C)(C)N1`, the inhibition is -3.73% (inactive).

The next assay in a line: growth suppression of yeast trafficking mutant, preliminary HTS, modulators of trafficking downstream of Golgi apparatus project, 1536-format plate, OD 615 nm (AID 637; in the data active = inhibition above about 30%). The following applies: yeast transport mutant growth, absorbance 615 nm, 18 h; hits give high values.
For `O=C(CSc1nnc(-c2cccnc2)o1)Nc1ccccn1`, the inhibition is 31.8% (active).

As to `CCC1Oc2ccccc2N(CC(=O)Nc2ccc(OC)cc2OC)C1=O` (stereo not given), the inhibition was -1.09% (inactive).

On to `Cc1cccn2c(=O)c3cc(C(=O)N4CCCc5ccccc54)n(C)c3nc12`, for which the inhibition was -5.08% (inactive).

Take `CCN(CC)CCCn1c(=S)[nH]c2cc(Cl)ccc2c1=O`: the inhibition was 1.8% (inactive).

`CCCCC(=O)NCCNc1nc2c(c(=O)n(C)c(=O)n2C)n1Cc1ccccc1`: the inhibition is 2.06% (inactive).

For the molecule `O=C(C1CCCCC1)N1CCC(c2nc3c(nnn3Cc3c(F)cccc3Cl)c(=O)[nH]2)CC1`, the inhibition was -6.39% (inactive).

For the molecule `CCOc1ccc(OCC)c(NC(=O)CN2CCN(C(=O)c3ccco3)CC2)c1`, the inhibition is -7.3% (inactive).

Consider `CN(C)CCCNC(=O)c1ccc(CN(c2ccccc2)S(C)(=O)=O)cc1`, for which the inhibition is -7.87% (inactive).

Consider `Cc1oc(-c2ccc(Cl)cc2)nc1CS(=O)CC(=O)NCCCN(C)C1CCCCC1` (stereo not given), for which the inhibition was 5.56% (inactive).

As for `N#CC1=C(N)OC(c2ccccc2)=C(C#N)C1c1ccc2c(c1)OCO2` (stereo not given), the inhibition was 100% (active).

For `O=C1C(C=NCCCn2ccnc2)=C(O)c2ccccc21`, the inhibition was -1.75% (inactive).

In the case of `Cc1c(Cl)cccc1N1C(=O)c2ccccc2C1=O`, the inhibition was -2.3% (inactive).

`CN1C(=O)NC(NC(=O)C2CCCCC2)(C(F)(F)F)C1=O` (stereo not given): the inhibition was -0.65% (inactive).

For `CCOC(=O)C1=C(C)Nc2ncnn2C1c1ccccc1F` (stereo not given), the inhibition is -1.29% (inactive).

`CCC(Oc1ccc2ccccc2c1)C(=O)O` (stereo not given): the inhibition is 1.15% (inactive).

For the molecule `C=Cn1c(C(=O)O)cc(CC)c1-c1ccccc1`, the inhibition was -7.42% (inactive).

Regarding `CC(=O)N1CCc2cc(S(=O)(=O)NC(C(=O)NCc3ccccc3)C(C)C)ccc21` (stereo not given), the inhibition was -10% (inactive).

Take `COc1ccccc1CN1CCCC(C(=O)N(C)Cc2ccccc2)C1` (stereo not given): the inhibition was 5% (inactive).

Take `CCOC(=O)c1c(N)sn(-c2ccccc2)c1=S`: the inhibition was 2.17% (inactive).

Turning to `Cc1cc(C)c2c(n1)nn1c(N3CCOCC3)cc(C)nc21`, the inhibition was 0.79% (inactive).

Take `CC(C)c1cc(C(=O)NCc2ccco2)no1`: the inhibition is -2.83% (inactive).

On to `NC(=O)COC(=O)CNC(=O)c1ccc(Cl)cc1`, for which the inhibition is -0.81% (inactive).

Consider `Cc1cccc(-c2c3c(=O)n(C)c(=O)n(C)c3cn2-c2ccc(O)cc2)c1`, for which the inhibition was -2.38% (inactive).

Consider `Cn1c(SC/C=C/c2ccccc2)nnc1-c1cnccn1`, for which the inhibition was -5.48% (inactive).

Consider `COc1ccc2nc(N3CCC(C)CC3)c(C#N)cc2c1`, for which the inhibition is 2.62% (inactive).

`CC1(C)CC(=O)C(C#N)=C(NCCCO)C1`: the inhibition was 0.97% (inactive).

As to `CCCc1[nH]nc2c1C(c1cccc(OC(=O)c3ccco3)c1)C(C#N)=C(N)O2` (stereo not given), the inhibition is -1.11% (inactive).

Turning to `CC(=O)N(c1ccc(N(C(C)=O)S(=O)(=O)c2cccs2)cc1)S(=O)(=O)c1cccs1`, the inhibition was 1.15% (inactive).

Take `O=C(NCCC1=CCCCC1)N[C@@H](Cc1ccccc1)C(=O)O`: the inhibition was 0.16% (inactive).

As to `COc1ccccc1C(=O)n1nc(-c2ccccc2)nc1N`, the inhibition is 3.77% (inactive).

On to `O=C(O)COc1ccc2occ(C(=O)c3ccccc3)c2c1`, for which the inhibition was 7.21% (inactive).

As to `O=C(NCC1CCCO1)C1CCCN(S(=O)(=O)c2cccc3nsnc23)C1` (stereo not given), the inhibition was -7.62% (inactive).

On to `CN1CCN(C(c2cccc(C(F)(F)F)c2)c2nnnn2C(C)(C)C)CC1` (stereo not given), for which the inhibition is 0.82% (inactive).

Consider `Nc1nnnn1/N=C/c1ccccc1OCc1ccccc1`, for which the inhibition is 2.42% (inactive).

In the case of `Cc1ccc(C(=O)C2COC(=O)C2)cc1` (stereo not given), the inhibition was -4.84% (inactive).

With `O=C(CSc1nnc(-c2c[nH]c3ccccc23)o1)N(Cc1ccccc1)c1ccc(F)cc1`, the inhibition was 7.7% (inactive).

In the case of `CC(C)OC(=O)CSc1nnc(-c2ccc(C(C)(C)C)cc2)n1N`, the inhibition was -12.7% (inactive).

As for `COc1cc(Br)cc(/C=N/c2ncn[nH]2)c1O`, the inhibition was -3.44% (inactive).

Turning to `CSc1ccccc1N=CC1=C(O)CC(C)(C)CC1=O`, the inhibition was -3.28% (inactive).

In the case of `CC1(C)CC(CCNC(=O)c2ccco2)CC(C)(C)N1`, the inhibition was -4.76% (inactive).
